In PubChem BioAssay (Tox21):
Inconclusive results are not listed. Activity calls are given as the source filed them. Unless noted, calls follow the shape of the dose curve; as a rule, active = well fitted curve in the direction sought with a large enough effect in the repeat runs; inconclusive = weak or mixed curves; inactive = no such curve, though single readings can be large; an effect the other way counts as inactive or inconclusive.

Tests used:
[1] = qHTS assay for small molecule agonists of the p53 signaling pathway (AID 651631; calls by dose curve; also: nearly all actives have a fitted effect of over 15% in size)
Summary of the method: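 HCT-116 cells carrying a stable p53 response element–beta-lactamase reporter were plated, rested 5 h at 37 °C, then exposed to compound in DMSO for 16 h at 37 °C; reporter activity was read as FRET substrate fluorescence after 2 h at room temperature.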

[2] = qHTS assay for small molecules that induce genotoxicity in human embryonic kidney cells expressing luciferase-tagged ATAD5 (AID 651632); also: nearly all actives have a fitted effect of over 15% in size
Summary of the method: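 HEK293T cells carrying luciferase-tagged ATAD5 were given compound or DMSO vehicle and incubated 16 hr at 37C, 5% CO2. Luciferase activity was read after 30 min at room temperature with Amplite; a rise signals genotoxic stress.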

[3] = qHTS assay for small molecule agonists of the p53 signaling pathway - cell viability (AID 651633; calls by dose curve; also: series mostly up to about 83 µM; nearly all actives have a fitted effect of over 30% in size)
Summary of the method: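 p53RE-bla cells, seeded at 4,000 per well and rested 5 h at 37 C/5% CO2, received compounds in DMSO for 16 h at 37 C. CellTiter-Glo was then added, and luminescence was read after 30 min at room temperature to gauge cytotoxicity.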

[4] = qHTS assay for small molecules that induce genotoxicity in human embryonic kidney cells expressing luciferase-tagged ATAD5 - cell viability (AID 651634; calls by dose curve; also: nearly all actives have a fitted effect of over 25% in size)
Summary of the method: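 HEK293T cells carrying luciferase-tagged ATAD5, 2,000 cells/well, exposed to compound for 15.5 hr at 37C. Viability read as live-cell protease activity by CellTiter-Fluor fluorescence after 30 min at 37C.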

[5] = qHTS assay for small molecule disruptors of the mitochondrial membrane potential - cell viability (AID 720634; calls by dose curve;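 also: human HepG2 liver cancer cells; series mostly up to about 83 µM; nearly all actives have a fitted effect of over 20% in size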)
Summary of the method: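 HepG2 cells, 2,000 per well, attached overnight, then treated 1 hr at 37 C, 5% CO2. Viability read as ATP by CellTiter-Glo luminescence after 30 min at room temperature. Read in the same wells as the m-MPI membrane-potential dye assay.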

[6] = qHTS assay for small molecule disruptors of the mitochondrial membrane potential (AID 720635); also: potency is read from the fitted curve at half-maximal effect
Summary of the method: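 HepG2 cells (2,000/well) attached overnight at 37C, then took compound for 1 hr at 37C, 5% CO2. Mito-MPS dye was added for 30 min; fluorescence was read at 490/535 nm (monomers) and 540/590 nm (aggregates).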

[7] = qHTS assay to test for compound auto fluorescence at 590 nm (red) in HepG2 cells (AID 720674)
Summary of the method: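 Rose Bengal sodium served as the red fluorophore standard. HepG2 monolayers (overnight attachment, MEM with 10% FBS) were exposed to test compounds for 1 hr at 37 C and read at Ex 540/Em 590 nm.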

[8] = qHTS assay to test for compound auto fluorescence at 535 nm (green) in HepG2 cells (AID 720675)
[9] = qHTS assay to test for compound auto fluorescence at 590 nm (red) in HEK293 cells (AID 720679)
Summary of the method: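 Plates of HEK293 cells (10% dialyzed FBS) are treated with 23 nL compound or DMSO vehicle after a 4-5 hr attachment period, incubated overnight at 37C, and read for red fluorescence at 540/590nm.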

[10] = qHTS assay to test for compound auto fluorescence at 460 nm (blue) in HEK293 cells (AID 720678)
Summary of the method: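 After cell attachment (4-5 hr, 37C), compounds were pinned onto HEK293 monolayers in 10% dialyzed FBS medium. The blue channel (405/460 nm) was read following overnight culture. Equivalency was calculated against triamterene.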
% is scaled to controls: 0 for no effect and ±100 for the full control effect.

CC(C)[N+](C)(CCC(C(N)=O)(c1ccccc1)c1ccccc1)C(C)C
inactive: Potency [1] | outcome [2] | Potency [3] | Potency [4] | Potency [5] | Potency [6] | fluorescence, relative to Rose Bengal [7] -0.328% [at 18.6 µM] | fluorescence, % of fluorescein control [8] -0.0469% [at 18.6 µM] | fluorescence, % of fluorescent control [9] -0.12% [at 18.6 µM]

O=CCCl
inactive: Potency [1] | outcome [2] | Potency [3] | Potency [4] | Potency [5] | outcome [7] | outcome [8] | outcome [10] | outcome [9]

CCCOC(=O)Cc1ccc(OCC(=O)N(CC)CC)c(OC)c1
inactive: Potency [1] | outcome [2] | Potency [3] | Potency [4] | Potency [5] | Potency [6] | outcome [7] | outcome [8] | outcome [10] | outcome [9]

CC1NCCOC1c1ccccc1 (stereo not drawn)
inactive: Potency [1] | outcome [2] | Potency [3] | Potency [4] | Potency [5] | Potency [6] | outcome [7] | outcome [8] | outcome [9]

CCC(C)(C#N)N=NC(C)(C#N)CC (stereo not drawn)
inactive: Potency [1] | outcome [2] | Potency [3] | Potency [4] | Potency [5] | outcome [7] | outcome [8] | outcome [10] | outcome [9]

CN(C)C(=O)Oc1cc(OC(=O)N(C)C)cc(C(O)CNC(C)(C)C)c1 (stereo not drawn)
inactive: Potency [1] | outcome [2] | Potency [3] | Potency [4] | Potency [5] | fluorescence, relative to Rose Bengal [7] 0.42% [at 18.6 µM] | fluorescence, % of fluorescein control [8] 0.0476% [at 18.6 µM] | fluorescence, % of triamterene [10] 0.0042% [at 18.6 µM] | fluorescence, % of fluorescent control [9] 0.104% [at 18.6 µM]

CN(CCO)CCO
inactive: Potency [1] | outcome [2] | Potency [3] | Potency [4] | Potency [5] | outcome [7] | outcome [8] | outcome [10] | outcome [9]

CC1N=C(N)OC1c1ccccc1 (stereo not drawn)
inactive: Potency [1] | outcome [2] | Potency [3] | Potency [4] | Potency [5] | Potency [6] | outcome [7] | outcome [8] | outcome [9]

CCOC(=O)Nc1cccc(OC(=O)Nc2ccccc2)c1
active: Potency [6] 9.69 µM
inactive: Potency [1] | outcome [2] | Potency [3] | Potency [4] | outcome [7] | outcome [8] | outcome [10] | outcome [9]

Cc1ccc2c(c1)C1CN(C)CCC1N2 (stereo not drawn)
inactive: Potency [1] | Potency [3] | Potency [4] | Potency [5] | Potency [6] | outcome [7] | outcome [8] | outcome [10] | outcome [9]

CCC(=O)OC1(c2ccccc2)CCN(C)CC1
inactive: Potency [1] | Potency [3] | Potency [4] | Potency [5] | Potency [6] | outcome [7] | outcome [8] | outcome [10] | outcome [9]

CCNP(=S)(OC)O/C(C)=C/C(=O)OC(C)C (stereo not drawn)
inactive: Potency [1] | outcome [2] | Potency [3] | Potency [4] | outcome [7] | outcome [8] | outcome [10] | outcome [9]

O=C(Cl)CCl
inactive: Potency [1] | Potency [3] | Potency [4] | Potency [5] | Potency [6] | outcome [7] | outcome [8] | outcome [10] | outcome [9]

O=C(O)C(F)(F)C(F)(F)C(F)(F)C(F)(F)C(F)(F)C(F)(F)F
inactive: Potency [1] | outcome [2] | Potency [3] | Potency [4] | Potency [5] | outcome [7] | outcome [8] | outcome [10] | outcome [9]

Cc1cccc2sc3nncn3c12
inactive: Potency [1] | outcome [2] | Potency [3] | Potency [4] | Potency [5] | outcome [7] | outcome [8] | outcome [10] | outcome [9]

CNC(=O)NC(O)C(Cl)(Cl)Cl (stereo not drawn)
inactive: Potency [1] | outcome [2] | Potency [3] | Potency [4] | Potency [5] | outcome [7] | outcome [8] | outcome [10] | outcome [9]

[O-][Br+2]([O-])O
inactive: Potency [1] | outcome [2] | Potency [3] | Potency [5] | outcome [7] | outcome [8] | outcome [10] | outcome [9]

CCOC(=O)c1ncn2c1CN(C)C(=O)c1c(I)cccc1-2
inactive: Potency [1] | outcome [2] | Potency [3] | Potency [4] | Potency [5] | outcome [7] | outcome [8] | outcome [10] | outcome [9]

BrCCc1ccccc1
inactive: Potency [1] | outcome [2] | Potency [3] | Potency [4] | Potency [5] | outcome [7] | outcome [8] | outcome [10] | outcome [9]

CCOC(=O)C(SP(=S)(OC)OC)c1ccccc1 (stereo not drawn)
inactive: Potency [1] | outcome [2] | Potency [3] | Potency [4] | Potency [5] | outcome [7] | outcome [8] | outcome [10] | outcome [9]

CCOP(=S)(OCC)Oc1ccc(Cl)cc1Cl
inactive: Potency [1] | outcome [2] | Potency [3] | Potency [4] | outcome [7] | outcome [8] | outcome [10] | outcome [9]

NCC1(CC(=O)O)CCCCC1
inactive: Potency [1] | Potency [3] | Potency [4] | Potency [5] | Potency [6] | fluorescence, relative to Rose Bengal [7] 0.106% [at 18.6 µM] | fluorescence, % of fluorescein control [8] 0.0214% [at 18.6 µM] | fluorescence, % of triamterene [10] 0.0823% [at 18.6 µM] | fluorescence, % of fluorescent control [9] 0.0233% [at 18.6 µM]

O=[N+]([O-])CCO
inactive: Potency [1] | outcome [2] | Potency [3] | Potency [4] | outcome [7] | outcome [8] | outcome [10] | outcome [9]

Clc1cc2c(cc1Cl)Oc1cc(Cl)c(Cl)cc1O2
inactive: activation [1] -5.64% [at 0.337 µM] | activation [2] 0.775% [at 0.33 µM] | activity change, negative = cytotoxicity [3] -8.49% [at 0.33 µM] | activity, negative = cytotoxicity [4] 15.1% [at 0.33 µM] | activity change, negative = cytotoxicity [5] 5.89% [at 0.33 µM] | fluorescence, relative to Rose Bengal [7] -0.0382% [at 0.37 µM] | fluorescence, % of fluorescein control [8] -0.0272% [at 0.37 µM] | fluorescence, % of triamterene [10] -0.0407% [at 0.37 µM] | fluorescence, % of fluorescent control [9] 0.175% [at 0.37 µM]
